An excerpt weighted towards active compounds, which were near 12% of everything screened.
JMJD2A Tudor: JMJD2A Tudor domain (human) inhibition; O75164; AlphaScreen JMJD2A-Tudor / H3K4me3 peptide binding; Potency, µM (series often up to 114 µM), actives largely listed as inhibitors; 390,000 tested, 4.4% active; note: nearly all actives have a fitted effect of over 50% in size
PLK1 PBD inh: PLK1 (human) polo-box domain binding inhibition | Plk1 PBD binding of FITC phosphopeptide, fluorescence polarization | Potency, µM, usual class: inhibitors | 360,000 tested, 2.8% active; note: series mostly up to about 57 µM; nearly all actives have a fitted effect of over 65% in size
PI5P4Ka inh: inhibitors of human PI5P4K alpha. max response, %. AID 652105. P48426. 330,000 tested, 1.2% active. PI5P4Kalpha enzyme, ADP-Glo luminescence, 60 min; hits give low values; active = max response of -50% or lower; inconclusive = between -30% and -50%; inactive = -30% or higher; note: value at the top dose of about 77 µM
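Single end-point luminescence (ADP-Glo) quantified ADP from PI5P4Kalpha turnover; ATP 5 microM final, 1 h at RT, 0.1% CHAPS and 0.28 mM EGTA in HEPES pH 7.4.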
HP1b binding inh: blocks HP1-beta chromodomain binding to methylated histone tails; P83916; AlphaScreen HP1-beta / biotin-H3K9me3 peptide binding; Potency, µM (top dose mostly 114 µM), usual class: inhibitors; 390,000 tested, 0.56% active; note: nearly all actives have a fitted effect of over 70% in size
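Compound inhibition of the preformed complex between 50 nM HP1-beta and 50 nM biotinylated H3K9me3 peptide was read by AlphaScreen. Buffer was PBS pH 7.4 with 0.01% Tween-20. Incubations ran 30 min at room temperature, with 10 ug/mL donor/acceptor beads.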
BAZ2B inh: blocks human BAZ2B; AlphaScreen BAZ2B-H3K14Ac peptide displacement; Potency, µM (series often up to 114 µM), actives largely listed as inhibitors; 360,000 tested, 4.4% active; AID 504333; note: nearly all actives have a fitted effect of over 60% in size
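BAZ2B (50 nM) with biotin-H3(5-23)K14Ac peptide (50 nM) in PBS pH 7.4, 0.01% Tween-20, preformed 30 min, then compound 30 min at room temperature; top concentration 110uM. AlphaScreen streptavidin donor/nickel chelate acceptor beads (10 ug/mL final), 20 min dark, signal read.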
G9a inh: inhibitors of human histone lysine methyltransferase G9a | Q96KQ7 | G9a H3K9 monomethylation, AlphaScreen, 2 h | Potency, µM (titrated, usually from 102 µM), most hits filed as inhibitors | 350,000 tested, 8.8% active | AID 504332; note: nearly all actives have a fitted effect of over 75% in size
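Step 1: enzyme (final 20 nM) with compound, 15 min RT. Step 2: substrate peptide 500 nM and SAM 20 uM, 2 h RT. Step 3: anti-H3K9me1 antibody and AlphaScreen beads, 10 min, then plate read.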
Hits are given with their value; - = inactive; ? = inconclusive; . = no result given; ! = repeats disagree; [ ] = remark or other dose. Unless noted, calls come from the whole dose curve; as a rule, active = well fitted curve in the direction sought with a large enough effect; inconclusive = small, poorly fitted or top-dose-only effect, or another doubt; inactive = no such curve, though single readings can be large; an effect the other way counts as inactive or inconclusive.

SMILES	JMJD2A Tudor	PLK1 PBD inh	PI5P4Ka inh	HP1b binding inh	BAZ2B inh	G9a inh
COc1ccccc1NC(=O)COC(=O)CCC(=O)c1cccs1	-	-	-	-	-	-
O=C(NCc1cccnc1)NC1(C(F)(F)F)Oc2ccccc2O1	-	-	-	-	-	40µM
CC(C)CSc1nnc(-c2ccccc2)c(-c2ccccc2)n1	-	.	.	-	-	-
COCCCn1c(=S)[nH]c2c(sc3ccccc32)c1=O	-	-	-	-	-	?
O=[N+]([O-])c1cc(/C=N\Nc2nccs2)ccc1O	.	.	.	.	4µM	-[2.33 µM]
COc1ccc(Br)cc1/C=N/Nc1cccc(C(=O)O)c1	-	?	-	-	-	10µM
O=S(=O)(CCN1CCCCC1)CCS(=O)(=O)CCN1CCCCC1	-	-	-	-	.	.
O=C(Cn1cnc2ccccc21)N/N=C/c1ccccn1	-	-	-	-	10µM	-[0.501 µM]
COc1cc(NS(=O)(=O)c2ccc(NC(=S)NC(=O)/C=C/c3ccco3)cc2)ncn1	18µM	13µM	-56	?	-	?
CN(C)c1ccc(C=C2SC(=S)N(Cc3ccco3)C2=O)cc1	.	-	-	.	.	.
Cc1ccc(N=C2NC(=O)/C(=C\c3cccs3)S2)cc1C	?	-	-	-	-	2.82µM
Cc1[nH]nc(SCC(=O)Nc2ccc(C#N)cc2)c1[N+](=O)[O-]	-	-	-	-	-	35.5µM
O=C(CSc1nc2cccnc2n1Cc1ccccc1)N1CCCC1	31.6µM	29.9µM	-	?	-	-
CC(C)C(=O)N1CCc2cc(-c3csc(N)n3)ccc21	-	23.8µM	.	-	?	?
COc1ccc(OCc2cc(C(=O)N(C)CCC3CCOCC3)no2)c(Cl)c1	?	27µM	-	-	-	-
CC(=O)NNC(=S)NC(=O)C(c1ccccc1)c1ccccc1	-	-	-	-	-	.
Cc1cc(NC(=O)c2cc(-c3ccccc3C)nc3ccccc23)no1	-	-	-	-	-	-
CCCc1cc(C(=O)Nc2sc(C(C)=O)c(C)c2C(=O)OCC)no1	-	?	-	-	-	?
O=c1cnnc(N/N=C/c2ccc3c(c2)OCO3)[nH]1	-[11.4 µM]	-	-	-	-	45µM
COc1ccc2c(c1)c(=O)oc1cc3occ(C(C)(C)C)c3cc12	-	-	-	-	-	-
CCCCc1cc(-c2n[nH]c(=S)o2)c2ccccc2n1	-	?	-56	-	?	4.5µM
CCc1ccc(/C=C2\SC(=S)N(CCCC(=O)Nc3ccccn3)C2=O)cc1	?	-	-	?	10µM	-[0.501 µM]
O=C(N/N=C/c1cc(Br)cc(Br)c1O)c1ccncc1	13µM	-	-	-	8.9µM	50µM
COCCCn1c(C)cc(C(=O)CN2c3cccc4cccc(c34)S2(=O)=O)c1C	-	-	-	-	-	?
CC(C)NC(=O)Nc1cccc2c1O[C@H](CN(C)S(=O)(=O)c1ccc(F)cc1)[C@@H](C)CN([C@H](C)CO)C2=O	?	19µM	?	-	.	.
SMILES	JMJD2A Tudor	PLK1 PBD inh	PI5P4Ka inh	HP1b binding inh	BAZ2B inh	G9a inh
COc1cc(OC)c(-c2nn3c(-c4n[nH]c5c4CCC5)nnc3s2)cc1OC	-	.	.	-	.	.
NCCc1c(C(=O)O)[nH]c2ccc([N+](=O)[O-])cc12	-[11.4 µM]	21µM	-	-	-	-[12.7 µM]
CCNC(=S)NNC(=O)c1ccccn1	25µM	-	-	-	3.2µM	-
COc1ccc(/C=C/C(=O)NC(=S)N2CCCCC2)cc1OC	-	-	-	-	-	?
Nc1nc2[nH]cc(CCc3ccc(C(=O)NC(CCC(=O)O)C(=O)O)cc3)c2c(=O)[nH]1 (stereo not given)	.	.	.	.	.	-[12.7 µM]
CN(C)c1ccc(N=Cc2nc(-c3ccccc3)oc2OC(=O)c2cccc(Cl)c2)cc1	-	-	-	-	-	8.9µM
O=[N+]([O-])c1ccc(S(=O)(=O)NN=Cc2ccc(Cl)c(Cl)c2)cc1	?	10.6µM	-	-	.	.
COc1ccc(NC(=O)CSc2nnc3c(n2)[nH]c2ccc(S(=O)(=O)N(C)C)cc23)c(OC)c1	-	.	.	-	.	.
Cc1cc(/C=C2/C(=O)N(C)C(=S)N2C)c(C)n1C1CC1	?	-	-	-	?	79.4µM
Cc1cc(N(C)/N=C/c2ccccc2O)nc(-c2ccccc2O)n1	-	-	-	-	-	?
COCCNC(=O)CN1C(=O)COc2ccc(S(=O)(=O)N3CCCC3)cc21	-	.	.	-	-	-
COc1ccc(CNC(=O)C(C)n2c(=O)cc(C)c3c(C)nn(-c4ccccc4)c32)cc1 (stereo not given)	-	.	.	?	-	-
CN(CC(=O)Nc1ccc(F)cc1)C(=O)CSc1ncccn1	?	-	-	-	-	-
Fc1ccc(-n2c(Cn3nnc4ccccc43)n[nH]c2=S)cc1	18µM	-	-	-	?	.
CCOc1ccc2nc(NC(=O)Cn3c(C)csc3=O)sc2c1	-	-	-	-	-	40µM
OC(COc1ccccc1)Cn1c2ccccc2c2ccccc21 (stereo not given)	-	-	-	-	-	-
CCN1CCN(Cc2ccc(NC(=O)c3ccc(C)c(/C=C/c4cnc(Nc5cc(N6CCNCC6)nc(C)n5)cn4)c3)cc2C(F)(F)F)CC1	79.4µM	-	-73.5	?	?	28.2µM
COC(=O)CSc1nnc(-c2sc3cc(OC)ccc3c2Cl)n1C	-	-	-	-	-	6.3µM
O=C(CCn1cnc2ccccc21)N/N=C/c1ccccc1O	-	8.4µM	-	-	-	-
CC(C)c1ccc(NC(=O)c2cnc3sc(N4CCOCC4)nn3c2=O)cc1	-	.	.	-	-	-
CCN(CC)CCNC(=O)c1ccc(NC(=O)c2ccc(S(=O)(=O)N(C)c3ccccc3OC)cc2)cc1	-	-	-	-	.	.
O=C(Nc1ccc2snnc2c1)Nc1cccc2ccccc12	-[11.4 µM]	30µM	-	-	-	50µM
CCCCc1ccc(NC(=O)CSc2nc(=O)n(CCN(CC)CC)c3c2CCC3)cc1	-	-	-	-	-	50µM
Cc1ccc(-c2cc(-c3ccccc3)nc(NN)n2)cc1	?	-	-	-	-	-
CC(=O)N1CCc2cc(S(=O)(=O)Nc3cccc(C(F)(F)F)c3)ccc21	89µM	-	-	-	-	-

Screening results from PubChem.
